# Assay results taken from PubChem BioAssay (NCATS).
# Results filed as inconclusive are left out. Where a call stands in place of a potency, no number is given. Values without a mark were called inactive. The source made the active and inactive calls. Calls come from the whole dose curve; as a rule, active = well fitted curve in the direction sought with a large enough effect; inconclusive = small, poorly fitted or top-dose-only effect, or another doubt; inactive = no such curve, though single readings can be large; an effect the other way counts as inactive or inconclusive.
# Tests used:
# [1] = tested on: CRL-7250; assay: Cytotoxic Profiling of Annotated Libraries Using Quantitative High-Throughput Screening (AID 1296008); details: Five cell lines viability, CellTiter-Glo ATP luminescence, 48-72 h; max response: hits give low values; note: nearly all actives have a fitted effect of over 60% in size; note: potency is the fitted concentration of half-maximal effect
# In short: (§1)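 Cytotoxicity was measured as CellTiter-Glo ATP luminescence, read after 10 min at room temperature. Compound treatment of the cells lasted 48 or 72 hr at 37 degrees Celsius in a qHTS format.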
# [2] = tested on: HEK293; assay: as above; details: Five cell lines viability, CellTiter-Glo ATP luminescence, 48-72 h; max response: hits give low values
# In short: as §1
# [3] = tested on: HaCat; assay: as above; details: Five cell lines viability, CellTiter-Glo ATP luminescence, 48-72 h; max response: hits give low values
# In short: as §1
# [4] = tested on: KB-3-1; assay: as above; details: Five cell lines viability, CellTiter-Glo ATP luminescence, 48-72 h; max response: hits give low values
# In short: as §1
# [5] = tested on: NIH3T3; assay: as above; details: Five cell lines viability, CellTiter-Glo ATP luminescence, 48-72 h; max response: hits give low values
# In short: as §1
# [6] = tested on: HACAT; assay: qHTS assay to identify novel small-molecules to repurpose for Merkel cell carcinoma treatment (AID 1296009); details: MCC and control cell lines, CellTiter-Glo viability, 72 h; at 44.8 µM (top of the series) unless noted; note: nearly all actives have a fitted effect of over 60% in size
# In short: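 Cell viability measured by CellTiter-Glo following 72 hr compound treatment at 37 degree celsius, with NPC and MIPE libraries tested in 8- and 11-point concentration series.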
# [7] = tested on: C33A; assay: Primary qHTS to identify gynecologic anti-cancer compounds using libraries of approved drugs and bioactive compounds (AID 1345084); details: Gynecologic cancer cell panel viability, ATPlite luminescence, 48 h; series mostly up to 57.5 µM; note: nearly all actives have a fitted effect of over 55% in size
# In short: (§2)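 Five-point cytotoxicity, 48 h drug exposure at 37 C, 5% CO2, on cells seeded 16 h beforehand. ATP content read by ATPlite luminescence.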
# [8] = tested on: CAOV3; assay: as above; details: Gynecologic cancer cell panel viability, ATPlite luminescence, 48 h; series mostly up to 57.5 µM
# In short: as §2
# [9] = tested on: Es-2; assay: as above; details: Gynecologic cancer cell panel viability, ATPlite luminescence, 48 h; series mostly up to 57.5 µM
# In short: as §2
# [10] = tested on: HeLa; assay: as above; details: Gynecologic cancer cell panel viability, ATPlite luminescence, 48 h; series mostly up to 57.5 µM
# In short: as §2
# [11] = tested on: JEG-3; assay: as above; details: Gynecologic cancer cell panel viability, ATPlite luminescence, 48 h; series mostly up to 57.5 µM
# In short: as §2
# [12] = tested on: OV90; assay: as above; details: Gynecologic cancer cell panel viability, ATPlite luminescence, 48 h; series mostly up to 57.5 µM
# In short: as §2
# [13] = tested on: PA-1; assay: as above; details: Gynecologic cancer cell panel viability, ATPlite luminescence, 48 h; series mostly up to 57.5 µM
# In short: as §2
# [14] = tested on: CASKI; assay: as above; details: Gynecologic cancer cell panel viability, ATPlite luminescence, 48 h; series mostly up to 57.5 µM
# In short: as §2
# [15] = tested on: Hek293T; assay: as above; details: Gynecologic cancer cell panel viability, ATPlite luminescence, 48 h, control line for the selectivity index; series mostly up to 57.5 µM
# In short: as §2
smiles,measurement,setting,value
C=C1C(=O)O[C@@H]2/C=C(\C)CC/C=C(\C(=O)O[C@@H]3O[C@H](CO)[C@@H](O)[C@H](O)[C@H]3O)CC[C@@H]12,max response,[1],4.73%
same,max response,[2],-0.494%
same,outcome,[3],inactive
same,max response,[4],-8.71%
same,max response,[5],-22.6%
same,outcome,[6],inactive [at 17.4 µM]
same,Potency,[7],inactive
same,Potency,[8],inactive
same,Potency,[9],inactive
same,Potency,[10],inactive
same,Potency,[11],inactive
same,Potency,[12],inactive
same,Potency,[13],inactive
C=C1CC23CC1CCC2C12OC(=O)C(C)(C(O)CC1O)C2C3C(=O)O (stereo not drawn),max response,[1],-0.83%
same,max response,[2],-15.6%
same,outcome,[3],inactive
same,max response,[4],1.34%
same,max response,[5],-6.25%
same,outcome,[6],inactive
same,Potency,[7],inactive
same,Potency,[8],inactive
same,outcome,[14],inactive
same,Potency,[9],inactive
same,Potency,[10],inactive
same,Potency,[15],inactive
same,Potency,[11],inactive
same,Potency,[12],inactive
same,Potency,[13],inactive
COc1cc(/C=C/c2ccccc2)c(C(=O)O)c(O)c1CC=C(C)C,max response,[1],-4.97%
same,max response,[2],2.12%
same,outcome,[3],inactive
same,max response,[4],6.27%
same,max response,[5],3.69%
same,outcome,[6],inactive
same,Potency,[7],inactive
same,Potency,[8],inactive
same,outcome,[14],inactive
same,Potency,[9],inactive
same,Potency,[10],inactive
same,Potency,[15],inactive
same,Potency,[11],inactive
same,Potency,[12],inactive
same,Potency,[13],inactive
C[C@H]1[C@H](C)CC[C@]2(C(=O)O)CC[C@]3(C(=O)O)C(=CCC4[C@@]5(C)CC[C@H](O[C@@H]6O[C@@H](C)[C@H](O)[C@@H](O)[C@H]6O)C(C)(C)C5CC[C@]43C)[C@H]12 (stereo partly drawn),outcome,[1],inactive
same,max response,[2],-0.583%
same,outcome,[3],inactive
same,max response,[4],-0.753%
same,max response,[5],4.82%
same,outcome,[6],inactive [at 17.4 µM]
same,Potency,[7],inactive
same,Potency,[8],inactive
same,Potency,[9],inactive
same,Potency,[10],inactive
same,Potency,[15],inactive
same,Potency,[11],inactive
same,Potency,[12],inactive
same,Potency,[13],inactive
COc1cc2c(c(O)c1OC/C=C(\C)CC/C=C(/C)CCC=C(C)C)CN(C(CCC(=O)O)C(=O)O)C2=O (stereo not drawn),outcome,[1],inactive
same,max response,[2],2.31%
same,outcome,[3],inactive
same,max response,[4],3.38%
same,max response,[5],-3.47%
same,outcome,[6],inactive [at 17.4 µM]
same,Potency,[7],inactive
same,Potency,[8],inactive
same,outcome,[14],inactive
same,Potency,[9],inactive
same,Potency,[10],inactive
same,Potency,[15],inactive
same,Potency,[11],inactive
same,Potency,[12],inactive
same,Potency,[13],inactive
O=C(N[C@@H]1CC[C@@H](c2cccc(F)c2F)CN(CC(F)(F)F)C1=O)N1CCC(n2c(=O)[nH]c3ncccc32)CC1,max response,[1],-4.99%
same,Potency,[2],16.4 µM (active)
same,outcome,[3],inactive
same,outcome,[4],inactive
same,max response,[5],-12.6%
same,outcome,[6],inactive
same,Potency,[7],inactive
same,outcome,[14],inactive
same,Potency,[9],inactive
same,Potency,[10],inactive
same,Potency,[15],inactive
same,Potency,[11],inactive
same,Potency,[12],inactive
same,Potency,[13],inactive
Oc1ccccc1-c1cc(-c2ccccc2F)[nH]n1,max response,[1],3.55%
same,max response,[2],4.01%
same,outcome,[3],inactive
same,max response,[4],-0.368%
same,max response,[5],3.17%
same,outcome,[6],inactive
same,Potency,[7],inactive
same,Potency,[8],inactive
same,outcome,[14],inactive
same,Potency,[9],inactive
same,Potency,[10],inactive
same,Potency,[15],inactive
same,Potency,[11],inactive
same,Potency,[12],inactive
same,Potency,[13],inactive
OC[C@H]1O[C@@H](Oc2cc(O)cc(-c3cc4ccc(O[C@@H]5O[C@H](CO)[C@@H](O)[C@H](O)[C@H]5O)cc4o3)c2)[C@H](O)[C@@H](O)[C@@H]1O,max response,[1],-9.86%
same,max response,[2],-2.42%
same,outcome,[3],inactive
same,max response,[4],0.0792%
same,max response,[5],-3.34%
same,outcome,[6],inactive [at 17.4 µM]
same,Potency,[7],inactive
same,Potency,[8],inactive
same,outcome,[14],inactive
same,Potency,[9],inactive
same,Potency,[10],inactive
same,Potency,[15],inactive
same,Potency,[11],inactive
same,Potency,[12],inactive
same,Potency,[13],inactive
CC(=O)O[C@@H]1CC2C(C)(C)C(=O)C=C[C@]2(C)C2CC[C@]3(C)C(=CC(=O)[C@@H]3c3ccoc3)[C@@]21C (stereo partly drawn),max response,[1],0.62%
same,max response,[2],-22.3%
same,outcome,[3],inactive
same,outcome,[4],inactive
same,max response,[5],0.533%
same,outcome,[6],inactive [at 17.4 µM]
same,Potency,[7],inactive
same,Potency,[8],inactive
same,outcome,[14],inactive
same,Potency,[9],inactive
same,Potency,[10],inactive
same,Potency,[15],inactive
same,Potency,[11],inactive
same,Potency,[13],inactive
CC1(C)C2CCC1(C)C(OC(=O)C(O)(CC(=O)O)CC(=O)O)C2 (stereo not drawn),outcome,[1],inactive
same,max response,[2],-0.502%
same,outcome,[3],inactive
same,outcome,[4],inactive
same,max response,[5],3.45%
same,outcome,[6],inactive
same,Potency,[7],inactive
same,Potency,[8],inactive
same,outcome,[14],inactive
same,Potency,[9],inactive
same,Potency,[10],inactive
same,Potency,[11],inactive
same,Potency,[12],inactive
same,Potency,[13],inactive
C[C@@H]1O[C@@H](O[C@H]2[C@H](O)[C@@H](O[C@@H]3O[C@H](CO)[C@H](O)[C@H](O)[C@H]3O)[C@H](O[C@H]3CC[C@@]4(C)C(CC[C@]5(C)C4CC=C4[C@@H]6CC(C)(C)CC[C@]6(C(=O)O[C@@H]6O[C@H](CO)[C@@H](O)[C@H](O)[C@H]6O)CC[C@]45C)C3(C)C)O[C@@H]2C(=O)O)[C@H](O)[C@H](O)[C@H]1O (stereo partly drawn),max response,[1],-0.719%
same,max response,[2],0.183%
same,outcome,[3],inactive
same,max response,[4],9.11%
same,max response,[5],-6.48%
same,outcome,[6],inactive [at 9.27 µM]
same,"activity change, negative = cytotoxicity",[7],1.15% [at 11.6 µM]
same,"activity change, negative = cytotoxicity",[14],-5.82% [at 11.6 µM]
same,"activity change, negative = cytotoxicity",[9],2.19% [at 11.6 µM]
same,"activity change, negative = cytotoxicity",[10],1.11% [at 11.6 µM]
same,"activity change, negative = cytotoxicity",[15],-2.99% [at 11.6 µM]
same,"activity change, negative = cytotoxicity",[11],-3.24% [at 11.6 µM]
same,"activity change, negative = cytotoxicity",[12],5.7% [at 11.6 µM]
same,"activity change, negative = cytotoxicity",[13],7.27% [at 11.6 µM]
